From article PMC7862700, “An all-to-all approach to the identification of sequence-specific readers for epigenetic DNA modifications on cytosine” come the findings set out here.

Assay in all cases: DAPPL (digital affinity profiling via proximity ligation, sequencing); 10 mM Tris-HCl pH 7.5, 50 mM NaCl, 1 mM DTT, 4% glycerol, room temperature, 30 min; GST-TFs on glutathione beads, 16-mer random dsDNA library, 0.1% formaldehyde crosslink after washing; high values mean tight binding
The target of one assay is T1, FEV (Homo sapiens, UniProt Q99581 1-238).
T1 sequence: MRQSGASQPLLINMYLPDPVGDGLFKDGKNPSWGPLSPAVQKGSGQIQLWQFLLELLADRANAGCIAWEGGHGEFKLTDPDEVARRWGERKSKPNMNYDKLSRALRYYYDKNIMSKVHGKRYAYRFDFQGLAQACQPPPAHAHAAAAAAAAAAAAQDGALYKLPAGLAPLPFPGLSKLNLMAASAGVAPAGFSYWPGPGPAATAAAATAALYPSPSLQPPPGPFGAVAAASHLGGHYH
As to conditions: protein: recombinant; tags: N-terminal GST; dsDNA, one strand shown. An outline of the steps: (§1)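 Human transcription factors fused to GST were expressed in yeast, captured on glutathione beads, given DNA barcodes and pooled with a GST-only negative control. Pools were incubated with 200 nmole of a 16-mer random double-stranded DNA library in Tris/NaCl/DTT/glycerol buffer at room temperature for 30 min. They were then washed, crosslinked with 0.1% formaldehyde, proximity-ligated (BsaI/T4 ligase, 1 h, 37 °C), PCR-amplified and sequenced on an Illumina NextSeq500. Binding signal is each 6-mer's read frequency for a factor divided by its frequency for the GST control.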

A further assay concerns the target ETV5 (Homo sapiens, UniProt P41161 1-510). As to conditions: protein: recombinant; tags: N-terminal GST; dsDNA, one strand shown. An outline of the steps:
as §1

A further assay concerns the target HSF1 (Homo sapiens, UniProt Q00613 1-529). As to conditions: protein: recombinant; tags: N-terminal GST; chain copies: 3; dsDNA, one strand shown. The procedure, abridged: as §1
A further assay has as its target T2, SPIC (Homo sapiens, UniProt Q8N5J4 1-248).
T2 sequence: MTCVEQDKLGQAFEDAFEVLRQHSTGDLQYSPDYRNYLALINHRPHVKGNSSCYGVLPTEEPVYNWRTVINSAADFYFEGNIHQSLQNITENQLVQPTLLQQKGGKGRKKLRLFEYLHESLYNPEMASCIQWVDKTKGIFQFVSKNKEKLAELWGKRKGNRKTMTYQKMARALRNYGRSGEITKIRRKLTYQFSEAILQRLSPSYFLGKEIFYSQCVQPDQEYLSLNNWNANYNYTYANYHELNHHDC
As to conditions: protein: recombinant; tags: N-terminal GST; dsDNA, one strand shown. An outline of the steps: as §1

In another assay the target is ELF4 (Homo sapiens, UniProt Q99607 1-663). As to conditions: protein: recombinant; tags: N-terminal GST; dsDNA, one strand shown. An outline of the steps:
as §1

Another assay concerns the target T3, ELK4 (Homo sapiens, UniProt P28324-2 1-405).
T3 sequence: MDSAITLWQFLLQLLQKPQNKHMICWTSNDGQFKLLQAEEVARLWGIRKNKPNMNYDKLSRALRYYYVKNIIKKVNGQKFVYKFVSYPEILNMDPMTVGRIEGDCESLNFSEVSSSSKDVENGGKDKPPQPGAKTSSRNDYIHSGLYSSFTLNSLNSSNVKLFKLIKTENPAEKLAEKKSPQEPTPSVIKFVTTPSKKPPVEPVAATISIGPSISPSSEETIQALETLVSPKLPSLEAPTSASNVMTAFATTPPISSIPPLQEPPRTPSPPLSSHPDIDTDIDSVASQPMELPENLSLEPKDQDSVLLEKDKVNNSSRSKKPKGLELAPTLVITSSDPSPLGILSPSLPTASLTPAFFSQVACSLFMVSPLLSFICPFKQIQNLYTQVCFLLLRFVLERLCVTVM
As to conditions: protein: recombinant; tags: N-terminal GST; dsDNA, one strand shown. The procedure, abridged: as §1

The target of another assay is T4, ETV2 (Homo sapiens, UniProt O00321 1-342).
T4 sequence: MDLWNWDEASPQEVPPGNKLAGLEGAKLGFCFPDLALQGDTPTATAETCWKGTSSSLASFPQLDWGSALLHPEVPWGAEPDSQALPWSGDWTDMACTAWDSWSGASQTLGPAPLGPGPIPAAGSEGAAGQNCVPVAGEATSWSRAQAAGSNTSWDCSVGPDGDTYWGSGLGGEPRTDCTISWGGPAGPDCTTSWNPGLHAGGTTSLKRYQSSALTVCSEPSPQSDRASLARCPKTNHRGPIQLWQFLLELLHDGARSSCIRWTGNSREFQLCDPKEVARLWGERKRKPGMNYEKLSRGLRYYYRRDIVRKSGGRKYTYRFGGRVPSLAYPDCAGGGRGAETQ
As to conditions: protein: recombinant; tags: N-terminal GST; dsDNA, one strand shown. An outline of the steps:
as §1

The next assay has as its target T5, ELF3 (Homo sapiens, UniProt P78545 1-371).
T5 sequence: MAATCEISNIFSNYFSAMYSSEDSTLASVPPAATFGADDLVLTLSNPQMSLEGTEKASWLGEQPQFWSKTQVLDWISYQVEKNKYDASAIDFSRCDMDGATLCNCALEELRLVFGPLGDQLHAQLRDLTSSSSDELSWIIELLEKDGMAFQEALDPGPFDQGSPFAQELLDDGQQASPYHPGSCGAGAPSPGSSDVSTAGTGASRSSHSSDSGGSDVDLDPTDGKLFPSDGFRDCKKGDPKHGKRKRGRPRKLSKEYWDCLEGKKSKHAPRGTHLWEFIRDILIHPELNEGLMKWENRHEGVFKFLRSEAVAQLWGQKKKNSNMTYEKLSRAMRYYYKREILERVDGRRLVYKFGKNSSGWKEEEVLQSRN
As to conditions: protein: recombinant; tags: N-terminal GST; dsDNA, one strand shown. The procedure, abridged: as §1

The target of another assay is CRX (Homo sapiens, UniProt O43186 1-299). As to conditions: protein: recombinant; tags: N-terminal GST; dsDNA, one strand shown. The procedure, abridged:
as §1

The target in another assay is ETV1 (Homo sapiens, UniProt P50549 1-477). As to conditions: protein: recombinant; tags: N-terminal GST; dsDNA, one strand shown. An outline of the steps: as §1
In another assay the target is T6, ERF (Homo sapiens, UniProt P50548 1-548).
T6 sequence: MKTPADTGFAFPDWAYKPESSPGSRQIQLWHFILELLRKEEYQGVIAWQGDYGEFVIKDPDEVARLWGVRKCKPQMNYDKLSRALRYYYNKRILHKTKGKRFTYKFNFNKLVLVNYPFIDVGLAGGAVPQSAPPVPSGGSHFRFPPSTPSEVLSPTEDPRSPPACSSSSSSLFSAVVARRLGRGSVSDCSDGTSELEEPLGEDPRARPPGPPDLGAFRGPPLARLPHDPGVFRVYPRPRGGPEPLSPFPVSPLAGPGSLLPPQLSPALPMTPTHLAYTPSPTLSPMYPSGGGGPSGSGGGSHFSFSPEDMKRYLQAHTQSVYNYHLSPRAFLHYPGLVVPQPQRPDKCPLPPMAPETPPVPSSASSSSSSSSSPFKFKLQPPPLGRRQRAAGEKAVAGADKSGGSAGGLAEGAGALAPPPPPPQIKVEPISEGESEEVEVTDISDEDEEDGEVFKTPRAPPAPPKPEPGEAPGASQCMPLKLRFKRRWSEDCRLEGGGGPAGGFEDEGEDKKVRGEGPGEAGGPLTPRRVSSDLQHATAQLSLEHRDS
As to conditions: protein: recombinant; tags: N-terminal GST; dsDNA, one strand shown. The procedure, abridged: as §1

A further assay deals with T7, ETV3L (Homo sapiens, UniProt Q6ZN32 1-361).
T7 sequence: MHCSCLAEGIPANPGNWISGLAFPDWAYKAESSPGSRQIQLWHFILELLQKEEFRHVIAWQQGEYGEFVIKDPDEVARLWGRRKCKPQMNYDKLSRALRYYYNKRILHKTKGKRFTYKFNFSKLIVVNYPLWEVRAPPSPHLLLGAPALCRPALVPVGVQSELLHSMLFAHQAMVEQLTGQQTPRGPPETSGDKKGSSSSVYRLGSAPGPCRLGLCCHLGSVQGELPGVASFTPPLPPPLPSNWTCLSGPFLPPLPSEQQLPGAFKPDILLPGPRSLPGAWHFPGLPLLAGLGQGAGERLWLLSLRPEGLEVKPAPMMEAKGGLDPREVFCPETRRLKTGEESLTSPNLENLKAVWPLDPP
As to conditions: protein: recombinant; tags: N-terminal GST; dsDNA, one strand shown. The procedure, abridged:
as §1

The next assay deals with T8, ETS2 (Homo sapiens, UniProt P15036 1-469).
T8 sequence: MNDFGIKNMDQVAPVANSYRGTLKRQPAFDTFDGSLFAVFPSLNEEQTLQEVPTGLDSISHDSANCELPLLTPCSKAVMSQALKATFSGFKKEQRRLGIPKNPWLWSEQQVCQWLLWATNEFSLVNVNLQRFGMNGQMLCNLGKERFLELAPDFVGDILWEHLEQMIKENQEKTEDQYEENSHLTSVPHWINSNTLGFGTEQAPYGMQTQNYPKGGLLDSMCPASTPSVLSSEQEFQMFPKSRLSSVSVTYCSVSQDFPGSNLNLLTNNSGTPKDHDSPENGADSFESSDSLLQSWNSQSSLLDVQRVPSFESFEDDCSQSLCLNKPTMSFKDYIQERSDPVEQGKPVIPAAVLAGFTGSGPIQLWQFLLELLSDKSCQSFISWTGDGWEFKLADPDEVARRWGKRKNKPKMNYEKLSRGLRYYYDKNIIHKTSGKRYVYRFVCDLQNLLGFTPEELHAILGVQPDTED
As to conditions: protein: recombinant; tags: N-terminal GST; dsDNA, one strand shown. An outline of the steps:
as §1

A further assay deals with T9, SPDEF (Homo sapiens, UniProt O95238 1-335).
T9 sequence: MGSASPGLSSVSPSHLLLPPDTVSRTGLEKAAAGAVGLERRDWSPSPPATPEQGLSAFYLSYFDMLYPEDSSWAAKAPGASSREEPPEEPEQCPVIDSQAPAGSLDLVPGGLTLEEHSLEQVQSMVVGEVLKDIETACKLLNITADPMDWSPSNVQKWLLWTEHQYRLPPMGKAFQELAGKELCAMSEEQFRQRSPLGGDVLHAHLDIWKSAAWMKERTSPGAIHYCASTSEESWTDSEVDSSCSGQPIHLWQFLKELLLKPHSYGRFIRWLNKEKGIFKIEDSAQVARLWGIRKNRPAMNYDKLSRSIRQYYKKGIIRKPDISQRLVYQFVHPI
As to conditions: protein: recombinant; tags: N-terminal GST; dsDNA, one strand shown. An outline of the steps:
as §1

The next assay addresses T10, ETV7 (Homo sapiens, UniProt Q9Y603 1-341).
T10 sequence: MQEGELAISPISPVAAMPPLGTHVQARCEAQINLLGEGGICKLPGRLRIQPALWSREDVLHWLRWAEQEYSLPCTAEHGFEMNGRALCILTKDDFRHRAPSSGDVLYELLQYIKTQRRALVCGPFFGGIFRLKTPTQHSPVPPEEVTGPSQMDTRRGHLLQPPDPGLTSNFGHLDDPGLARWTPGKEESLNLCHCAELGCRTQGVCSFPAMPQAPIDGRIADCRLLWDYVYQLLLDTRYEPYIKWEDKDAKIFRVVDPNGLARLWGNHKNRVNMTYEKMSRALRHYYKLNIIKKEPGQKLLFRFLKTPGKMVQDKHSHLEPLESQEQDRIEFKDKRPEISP
As to conditions: protein: recombinant; tags: N-terminal GST; dsDNA, one strand shown. An outline of the steps:
as §1

The target in the next assay is T11, ELF5 (Homo sapiens, UniProt Q9UKW6-2 1-255).
T11 sequence: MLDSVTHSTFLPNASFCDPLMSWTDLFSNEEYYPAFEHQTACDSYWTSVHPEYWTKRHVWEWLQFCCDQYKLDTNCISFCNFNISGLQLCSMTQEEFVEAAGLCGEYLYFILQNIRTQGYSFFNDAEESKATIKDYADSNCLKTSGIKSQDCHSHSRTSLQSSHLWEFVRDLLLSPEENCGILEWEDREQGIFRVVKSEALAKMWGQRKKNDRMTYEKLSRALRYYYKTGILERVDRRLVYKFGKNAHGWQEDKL
As to conditions: protein: recombinant; tags: N-terminal GST; dsDNA, one strand shown. An outline of the steps: as §1

The next assay has as its target T12, ETV3 (Homo sapiens, UniProt P41162-2 1-143).
T12 sequence: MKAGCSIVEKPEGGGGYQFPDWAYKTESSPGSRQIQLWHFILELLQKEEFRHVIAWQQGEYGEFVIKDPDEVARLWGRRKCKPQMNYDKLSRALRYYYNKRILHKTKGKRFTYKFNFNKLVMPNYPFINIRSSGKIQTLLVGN
As to conditions: protein: recombinant; tags: N-terminal GST; dsDNA, one strand shown. An outline of the steps: as §1

Another assay has as its target ETV6 (Homo sapiens, UniProt P41212 1-452). As to conditions: protein: recombinant; tags: N-terminal GST; dsDNA, one strand shown. An outline of the steps:
as §1

Chain of ETV6 (P41212 whole entry): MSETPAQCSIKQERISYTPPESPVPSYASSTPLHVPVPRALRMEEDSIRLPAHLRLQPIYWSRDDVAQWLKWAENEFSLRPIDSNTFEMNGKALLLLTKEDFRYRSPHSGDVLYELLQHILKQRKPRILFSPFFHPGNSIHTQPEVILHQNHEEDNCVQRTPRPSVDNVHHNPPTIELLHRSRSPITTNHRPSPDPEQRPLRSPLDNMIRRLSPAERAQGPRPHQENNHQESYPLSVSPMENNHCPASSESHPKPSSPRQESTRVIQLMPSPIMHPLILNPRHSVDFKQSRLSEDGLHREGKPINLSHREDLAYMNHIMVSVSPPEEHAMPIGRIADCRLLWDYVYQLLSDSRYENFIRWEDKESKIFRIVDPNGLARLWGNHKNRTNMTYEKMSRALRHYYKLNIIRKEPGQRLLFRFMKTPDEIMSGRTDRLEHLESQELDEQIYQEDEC
Chain of CRX (O43186 whole entry): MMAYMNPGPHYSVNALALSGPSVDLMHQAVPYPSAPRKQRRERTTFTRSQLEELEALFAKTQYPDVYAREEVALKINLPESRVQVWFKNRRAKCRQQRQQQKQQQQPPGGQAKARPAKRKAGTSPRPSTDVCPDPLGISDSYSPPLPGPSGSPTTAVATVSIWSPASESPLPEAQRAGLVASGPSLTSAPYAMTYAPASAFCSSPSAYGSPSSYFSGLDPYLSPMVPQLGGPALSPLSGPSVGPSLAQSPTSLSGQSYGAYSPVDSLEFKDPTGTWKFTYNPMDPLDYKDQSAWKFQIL
Chain of HSF1 (Q00613 whole entry): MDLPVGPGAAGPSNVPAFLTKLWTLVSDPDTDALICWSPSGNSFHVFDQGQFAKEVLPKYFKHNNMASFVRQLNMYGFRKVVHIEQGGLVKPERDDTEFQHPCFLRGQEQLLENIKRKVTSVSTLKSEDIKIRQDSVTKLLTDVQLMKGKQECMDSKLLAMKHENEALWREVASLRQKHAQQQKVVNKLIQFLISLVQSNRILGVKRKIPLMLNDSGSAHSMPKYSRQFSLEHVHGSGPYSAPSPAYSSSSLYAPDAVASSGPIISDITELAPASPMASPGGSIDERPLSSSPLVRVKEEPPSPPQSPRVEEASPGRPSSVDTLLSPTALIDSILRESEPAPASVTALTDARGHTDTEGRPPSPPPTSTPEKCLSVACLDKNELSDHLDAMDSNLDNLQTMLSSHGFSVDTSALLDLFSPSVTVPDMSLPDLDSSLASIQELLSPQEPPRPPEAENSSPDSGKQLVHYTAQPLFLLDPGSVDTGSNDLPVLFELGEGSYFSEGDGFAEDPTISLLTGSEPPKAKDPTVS
Chain of ETV5 (P41161 whole entry): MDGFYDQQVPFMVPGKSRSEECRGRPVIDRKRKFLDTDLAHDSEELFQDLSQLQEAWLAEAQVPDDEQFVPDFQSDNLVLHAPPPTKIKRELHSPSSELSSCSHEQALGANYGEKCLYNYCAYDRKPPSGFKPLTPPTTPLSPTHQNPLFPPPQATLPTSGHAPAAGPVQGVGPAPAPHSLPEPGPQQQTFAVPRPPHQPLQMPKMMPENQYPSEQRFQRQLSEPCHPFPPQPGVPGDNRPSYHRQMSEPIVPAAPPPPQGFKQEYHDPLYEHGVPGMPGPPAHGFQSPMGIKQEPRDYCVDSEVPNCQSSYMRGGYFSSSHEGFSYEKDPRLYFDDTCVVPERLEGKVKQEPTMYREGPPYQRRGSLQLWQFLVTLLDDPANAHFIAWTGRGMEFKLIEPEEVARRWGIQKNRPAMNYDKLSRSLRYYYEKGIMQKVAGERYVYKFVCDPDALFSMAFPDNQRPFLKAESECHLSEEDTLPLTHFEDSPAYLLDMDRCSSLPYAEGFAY
Chain of ETV1 (P50549 whole entry): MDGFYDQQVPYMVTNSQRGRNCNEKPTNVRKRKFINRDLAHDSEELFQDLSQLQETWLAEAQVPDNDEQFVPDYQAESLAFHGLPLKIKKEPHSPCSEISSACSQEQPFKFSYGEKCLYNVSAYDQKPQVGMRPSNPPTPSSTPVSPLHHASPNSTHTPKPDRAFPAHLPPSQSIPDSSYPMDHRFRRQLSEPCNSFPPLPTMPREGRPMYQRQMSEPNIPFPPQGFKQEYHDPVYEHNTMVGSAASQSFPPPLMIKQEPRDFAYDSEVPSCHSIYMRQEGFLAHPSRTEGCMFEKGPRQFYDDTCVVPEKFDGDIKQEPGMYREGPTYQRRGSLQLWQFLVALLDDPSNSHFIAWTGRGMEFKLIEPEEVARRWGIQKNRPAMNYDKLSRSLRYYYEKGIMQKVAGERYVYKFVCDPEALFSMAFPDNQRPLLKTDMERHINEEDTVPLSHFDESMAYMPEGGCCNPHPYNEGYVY
Chain of ELF4 (Q99607 whole entry): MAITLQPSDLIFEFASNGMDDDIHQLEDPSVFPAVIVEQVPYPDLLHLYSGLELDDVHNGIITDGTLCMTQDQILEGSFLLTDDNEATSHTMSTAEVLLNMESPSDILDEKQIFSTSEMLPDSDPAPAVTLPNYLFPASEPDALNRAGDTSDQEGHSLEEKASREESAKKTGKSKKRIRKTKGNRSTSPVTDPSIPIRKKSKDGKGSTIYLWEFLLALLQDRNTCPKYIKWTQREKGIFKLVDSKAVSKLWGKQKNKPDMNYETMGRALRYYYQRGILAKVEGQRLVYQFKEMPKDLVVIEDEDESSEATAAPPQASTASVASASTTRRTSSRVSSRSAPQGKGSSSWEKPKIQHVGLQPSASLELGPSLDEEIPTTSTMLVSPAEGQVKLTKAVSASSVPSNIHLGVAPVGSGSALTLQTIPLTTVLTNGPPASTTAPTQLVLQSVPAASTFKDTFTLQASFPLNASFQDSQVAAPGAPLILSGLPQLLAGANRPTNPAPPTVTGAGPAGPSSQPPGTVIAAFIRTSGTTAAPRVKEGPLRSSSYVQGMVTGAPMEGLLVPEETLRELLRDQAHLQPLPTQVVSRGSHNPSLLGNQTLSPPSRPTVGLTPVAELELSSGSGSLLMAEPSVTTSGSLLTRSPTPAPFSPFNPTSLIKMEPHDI

On to CACTTA, for which the binding signal with FEV is 1.19 fold enrichment (6-mer frequency, TF over GST control); with ETV5, 1.2 fold enrichment (6-mer frequency, TF over GST control); with HSF1, 1.26 fold enrichment (6-mer frequency, TF over GST control); in the assay with SPIC, 1.08 fold enrichment (6-mer frequency, TF over GST control); with ELF4, 1.19 fold enrichment (6-mer frequency, TF over GST control); in the assay with ELK4, 1.13 fold enrichment (6-mer frequency, TF over GST control). Also, the binding signal with ETV2 is 1.21 fold enrichment (6-mer frequency, TF over GST control); with ELF3, 1.24 fold enrichment (6-mer frequency, TF over GST control); with CRX it was 1.62 fold enrichment (6-mer frequency, TF over GST control); with ETV1, 1.25 fold enrichment (6-mer frequency, TF over GST control); with ERF it was 1.22 fold enrichment (6-mer frequency, TF over GST control); with ETV3L it was 1.13 fold enrichment (6-mer frequency, TF over GST control). Besides, the binding signal in the assay with ETS2 was 1.22 fold enrichment (6-mer frequency, TF over GST control); with SPDEF, 1.34 fold enrichment (6-mer frequency, TF over GST control); in the assay with ETV7, 1.21 fold enrichment (6-mer frequency, TF over GST control); with ELF5 it was 1.18 fold enrichment (6-mer frequency, TF over GST control); with ETV3, 1.24 fold enrichment (6-mer frequency, TF over GST control); in the assay with ETV6, 1.23 fold enrichment (6-mer frequency, TF over GST control).
